# Luc counter: Kinase-Glo luciferase inhibition (counter-screen). Potency, µM (top dose mostly 38.3 µM), hits mostly inhibitors. Q27757. AID 1379. Kinase-Glo luciferase, ATP luminescence, 8 min. 200,000 tested, 0.28% active; note: nearly all actives have a fitted effect of over 60% in size
#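 Recombinant Kinase-Glo luciferase, 10 uM ATP (linear range), luciferin; imidazole pH 7.2 / KCl / MgCl2 / Tween / BSA buffer; 8 min RT; luminescence.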
# NPC1 promoter act: activators of NPC1 promoter. AID 485313. Potency, µM (titrated, usually from 9.22 µM), actives largely listed as activators. Huh7 NPC1 promoter luciferase reporter, 24 h. 320,000 tested, 2.4% active; note: nearly all actives have a fitted effect of over 60% in size
#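 In 1536-well qHTS, Huh7 cells harboring an NPC1 promoter–luciferase construct received compound for 24 h; activation was quantified by luminescence following luciferase reagent addition.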
# SMN2 splice up: increases expression of the SMN2 splice variant. Potency, µM (doses to about 46.1 µM), usual class: activators. AID 1458. HEK293 SMN2-luciferase splicing reporter, luminescence, 30-36 h. 210,000 tested, 2.8% active; note: nearly all actives have a fitted effect of over 55% in size
#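 qHTS luciferase splicing reporter: luminescence rises when SMN2 exon 7 is included in transfected HEK293 cells. Compound exposure lasted 30-36 h at 37C, with 4.5 mM final sodium butyrate as control, followed by a ONE-Glo read.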
# FLuc modulator: inhibits or activates purified firefly luciferase, miR-21 counter-screen. P08659. purified FLuc, Km substrates, luminescence inhibition. 360,000 tested, 6.9% active. Potency, µM (highest dose often 57.5 µM), most hits filed as inhibitors; note: nearly all actives have a fitted effect of over 55% in size
# Target sequence (P08659 whole entry, looked up): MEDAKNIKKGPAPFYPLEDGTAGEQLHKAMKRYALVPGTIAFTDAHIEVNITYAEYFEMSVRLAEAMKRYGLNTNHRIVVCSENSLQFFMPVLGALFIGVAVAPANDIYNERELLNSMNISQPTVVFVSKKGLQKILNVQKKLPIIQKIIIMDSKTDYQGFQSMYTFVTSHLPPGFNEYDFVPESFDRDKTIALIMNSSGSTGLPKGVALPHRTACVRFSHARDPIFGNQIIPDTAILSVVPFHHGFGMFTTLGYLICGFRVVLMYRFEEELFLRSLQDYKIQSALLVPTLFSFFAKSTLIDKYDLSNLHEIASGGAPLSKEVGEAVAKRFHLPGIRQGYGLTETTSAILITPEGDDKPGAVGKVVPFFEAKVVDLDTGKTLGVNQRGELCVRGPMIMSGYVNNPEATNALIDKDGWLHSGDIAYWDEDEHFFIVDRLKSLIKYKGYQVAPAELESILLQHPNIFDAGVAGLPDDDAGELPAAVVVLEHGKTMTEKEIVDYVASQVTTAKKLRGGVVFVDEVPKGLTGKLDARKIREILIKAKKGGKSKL
#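 Purified P. pyralis luciferase (10nM final) with 10uM D-luciferin and 10uM ATP (Km levels) in 50mM Tris acetate pH 7.5, 10mM Mg acetate, 0.01% Tween-20, 0.05% BSA; qHTS 6-point titration, ~60 µM downward; luminescence read.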
# ELG1 genotox: genotoxicity induction in ELG1-luciferase HEK293T cells; 330,000 tested, 1.3% active; Potency, µM (titrated, usually from 46 µM), most hits filed as activators; HEK293T ELG1-luciferase reporter, luminescence, 16 h; note: nearly all actives have a fitted effect of over 60% in size
#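 After overnight (16 hr) compound treatment at 37 °C, ELG1-luciferase HEK293T cells were lysed with ONE-Glo; luminescence quantified 30 min later at room temperature.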
# Rab9 promoter act: Rab9 promoter activation; AID 485297; Potency, µM (highest dose often 9.22 µM), most hits filed as activators; 320,000 tested, 2.8% active; Huh7 Rab9 promoter-luciferase reporter, luminescence, 24 h; note: nearly all actives have a fitted effect of over 60% in size
#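 Huh7 reporter line, Rab9 promoter upstream of luciferase. Compound exposure 24 h at 37 °C in reduced-serum medium with 10% FBS. Read-out: luminescence.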
# Numbers stand for hits; - = inactive; ? = inconclusive; . = no result shown. A selection: hits, their analogues and other compounds. The true share with any hit is near 7.3%. Calls come from the whole dose curve; as a rule, active = well fitted curve in the direction sought with a large enough effect; inconclusive = small, poorly fitted or top-dose-only effect, or another doubt; inactive = no such curve, though single readings can be large; an effect the other way counts as inactive or inconclusive.
SMILES,Luc counter,NPC1 promoter act,SMN2 splice up,FLuc modulator,ELG1 genotox,Rab9 promoter act
c1ccc2c(c1)CCc1c-2nc2ccccc2c1N1CCOCC1,.,-,.,-,-,-
CCCn1cc(SCC(=O)Nc2nnc(C)s2)c2ccccc21,-,-,-,-,-,-
CCc1ccc(S(=O)(=O)Nc2cccc(-c3ccc(N4CCCCC4)nn3)c2)s1,.,.,.,2.7µM,.,.
CC(=O)C1=C(C)NC(=O)CC1c1ccc(F)cc1 (centres undefined),-,-,-,-,-,-
COc1ccc(C2CC(c3ccc(Cl)cc3)=NN2C(C)=O)cc1 (centres undefined),.,?,.,24µM,-,?
CCOC(=O)c1cc2c(ccn2C)n1CC(=O)N1CCN(c2cccc(C(F)(F)F)c2)CC1,-,-,-,-,-,-
O=C(NCc1ccc(F)cc1)c1c2c(nc3ccccc13)CCC2,-,?,-,13µM,-,?
Cc1cc(NC(=O)c2ccccc2Cl)no1,-,?,?,15µM,?,4µM
COc1ccc(C2CC(c3cccs3)=NN2C(=O)c2ccccc2)cc1OC (centres undefined),.,-,.,-,-,-
Cc1ccc(NC(=S)NC(=O)c2sc3ccccc3c2Cl)c(C(=O)O)c1,-,-,-,26.9µM,-,-
O=c1c(Cl)c(Nc2cccc(Cl)c2)cnn1-c1nc2ccccc2s1,-,?,10µM,4.8µM,?,?
O=C(NCCc1ccccc1)c1ccc2c(c1)OCO2,.,?,.,0.536µM,?,?
O=C(NCCC1=CCCCC1)c1cnc2n(c1=O)CCS2,-,?,11µM,?,?,?
c1ccc(N2CCCCC2)c(NC2=NCCC2)c1,-,-,-,-,-,-
Cc1cc(NC(=O)COC(=O)C2CC2)ccc1Br,.,-,.,8.5µM,-,-
O=C(CSc1nnc(NC(=O)c2ccco2)s1)NC1CCCCC1,-,-,-,19µM,-,-
O=C(Cc1ccccc1)Nc1nnc(SCC(=O)NC2CCCC2)s1,-,-,-,-,-,-
Cc1ccc(NC(=O)c2ccccn2)c(Br)c1,.,?,.,7.6µM,4.1µM,2.8µM
CCOc1ccc(-c2cc(-c3nc(-c4ccc(OC)c(OC)c4)no3)[nH]n2)cc1,.,.,.,19µM,.,.
O=C(Nc1ccccc1)c1cc2n(n1)C(C(F)(F)F)CC(C1CC1)N2 (centres undefined),-,2.8µM,.,-,?,1.8µM
Cc1ccc2nc(-c3cccc(NC(=O)c4cccc5ccccc45)c3)oc2c1,.,.,-,2.1µM,.,.
Cc1ccc(Cn2c(SCc3ccc(C(=O)O)cc3)nc3cccnc32)cc1,.,.,-,17µM,.,.
N#Cc1cccc(NC(=O)Cn2cnc(S(=O)(=O)N3CCCC3)c2)c1,.,-,.,-,-,-
COc1cc(O)c(C(CC(=O)N2CCN(c3ccccc3)CC2)c2cc(OC)c(OC)c(OC)c2)c(OC)c1 (centres undefined),.,-,.,-,-,-
COCCCN1C(=O)C(=O)/C(=C(/O)c2ccc(S(=O)(=O)N3CCCCC3)cc2)C1c1cccc(OC)c1 (centres undefined),.,-,.,-,-,-
SMILES,Luc counter,NPC1 promoter act,SMN2 splice up,FLuc modulator,ELG1 genotox,Rab9 promoter act
O=C(/C=C/c1ccco1)Nc1cccc(C(=O)Nc2ccccc2C(=O)O)c1,.,-,.,21µM,-,-
Cc1cc(/C=C(\C#N)c2nnc(N3CCOCC3)n2-c2ccccc2)c(C)n1-c1ccccc1,-,-,-,17µM,-,-
O=[N+]([O-])c1ccc(N/N=C/c2cccc(O)c2O)c(S(=O)(=O)N2CCOCC2)c1,-,-,-,-,-,-
COC(=O)c1ccc(NC(=O)CSc2nc3c(c(=O)n(C)c(=O)n3C)n2Cc2ccccc2)cc1,.,.,-,-,.,.
COC(=O)CN1C(=O)N/C(=C/c2cc(OC)c(OC)cc2C)C1=O,-,-,.,-,-,-
S=C(N/N=C/c1cccs1)NC1CC2CCC1C2 (centres undefined),.,-,.,?,-,?
Cc1ccc(C)c(-c2nnc(NC(=O)CCS(=O)(=O)c3ccccc3)o2)c1,.,-,.,-,-,-
O=C(CSc1nnc(-c2ccncc2)o1)N1CCCCCC1,-,-,-,-,-,-
CCc1cc(=O)oc2cc(OC(C)C(=O)NCc3ccccn3)ccc12 (centres undefined),.,-,.,-,-,-
Fc1ccc(NCc2cn3ccccc3n2)cc1,11µM,3.2µM,?,15µM,-,4µM
O=C(O/N=C1/CCCc2occc21)c1ccccc1,?,-,-,2.13µM,-,-
CCc1ccc(N2CC(C(=O)OCC(=O)Nc3ccccc3C)CC2=O)cc1 (centres undefined),.,-,.,-,-,-
CCOC(=O)Cn1nc(/C=C/c2ccc(C)cc2)ccc1=O,-,-,-,?,-,-
CCOc1ccc(N/C(C)=C/C(=O)c2ccc(C)o2)cc1,-,?,-,6.01µM,?,?
COc1ccccc1C(=O)Nc1nc2cc3c(cc2s1)OCO3,.,1.8µM,.,0.54µM,?,1.6µM
O=S(=O)(Nc1cccc(-c2ccc(N3CCCCCC3)nn2)c1)c1cccc(F)c1,.,3.16µM,.,2.39µM,?,3.16µM
O=C(COC(=O)CNC(=O)c1ccc(Cl)cc1Cl)Nc1cccc(S(=O)(=O)N2CCCC2)c1,.,-,.,-,-,-
CCOc1ccc(C(=O)O/N=C(\N)c2ccccn2)cc1OCC,.,1.3µM,.,12µM,?,2.5µM
Cc1ccc([C@@H]2[C@@H]3C(=O)N(C)C(=O)[C@@H]3[C@]3(C)C(=O)N(Cc4ccccn4)CC(=O)N23)o1,.,-,.,-,-,-
COc1ccc(C(=O)Nc2cc3c4c(c2)C(C)C(=O)N4CCC3)cc1 (centres undefined),.,-,.,12µM,?,-
Cn1c(=O)cc(C(=O)N/N=C/c2ccc(Cl)cc2)[nH]c1=O,.,-,.,12µM,-,-
CC(=O)c1c(C)[nH]c(C(=O)Nc2ccc(Cl)cc2)c1C,.,3.2µM,.,9.5µM,-,1.8µM
O=C(Oc1ccc(/C=N/Nc2ccccc2)cc1)c1ccccc1,-,-,-,?,?,-
COc1ccc(-c2cc3nc(C)cc(N)n3n2)cc1,7.94µM,0.112µM,1.12µM,0.379µM,?,0.355µM
COc1ccc(Cl)cc1C(=O)Nc1ccc2nc3n(c(=O)c2c1)CCCC3,.,-,.,-,-,-
SMILES,Luc counter,NPC1 promoter act,SMN2 splice up,FLuc modulator,ELG1 genotox,Rab9 promoter act
CCN(CC)C(=S)SCC(=O)c1c(C)[nH]c2ccccc12,-,-,?,?,-,-
CCOc1ccc(C(=O)NCC(=O)OCCCOC(=O)CNC(=O)c2ccc(OCC)cc2)cc1,.,-,.,?,-,-
Nc1nc(-c2ccccc2)cn1N,-,-,-,-,-,-
Cc1noc(C)c1COc1ccccc1C(=O)N(C)CC(=O)Nc1ccc(Cl)c(Cl)c1,.,-,.,-,-,-
C=CCS/C(N)=N\N=C\c1c(O)ccc2ccccc12,.,-,.,4.78µM,?,2.82µM
Clc1ccc(-c2cnnc(-c3ccccn3)n2)cc1,.,.,.,.,21µM,.
COc1ccc(/C=N/NC(=O)c2cccc(NC(=O)c3ccccc3Cl)c2)cc1,.,-,.,5.4µM,-,-
S=C(N/N=C/c1ccccc1Cl)Nc1ccccc1,-,?,-,19µM,-,?
N/C(=N\OC(=O)Cc1ccc(-c2ccccc2)cc1)c1ccccn1,-,-,-,?,?,-
CC(C)[C@H](NC(=O)NCCc1ccccc1)C(=O)O,-,-,-,-,-,-
